FMDV inh – antivirals against foot and mouth disease virus; FMDV antiviral cell-based qHTS; Potency, µM (doses to about 57.9 µM), for the others: at the highest dose activity change, negative = inhibition, hits mostly inhibitors; 410,000 compounds, 1.2% hits; AID 1159524; calls by dose curve; tested in HEK293T cells; note: read-out not given here; nearly all actives have a fitted effect of over 45% in size
MARV entry inh – blocks Marburg virus binding to or entry into cells | Potency, µM (highest dose often 37.8 µM), without a hit: top-dose activity change, negative = inhibition, hits mostly inhibitors | AID 540276 | 300,000 compounds, 1.8% hits | Marburg virus pseudotyped entry inhibition, cell reporter; calls by dose curve; tested in HEK293 cells
LASV entry inh – Lassa virus entry inhibition | Potency, µM (doses to about 37.9 µM), for inactives: at the top dose activity change, negative = inhibition, hits mostly inhibitors | Lassa virus pseudotype entry inhibition, cell reporter | AID 540256 | 300,000 compounds, 1.2% hits; calls by dose curve; tested in HEK293 cells; note: nearly all actives have a fitted effect of over 50% in size
VACV Venus inh – inhibitors of vaccinia virus (Venus reporter). Vaccinia virus Venus reporter expression, fluorescence. Potency, µM (top dose mostly 36.5 µM), without a hit: top-dose activity change, negative = inhibition, usual class: inhibitors. 330,000 compounds, 0.46% hits; calls by dose curve; tested in A549 cells; note: nearly all actives have a fitted effect of over 30% in size
HCV inh – HCV inhibition | Huh7.5.1 HCVcc-Cre infection, luciferase reporter, 44 h | Potency, µM (doses to about 41.8 µM), for the others: at the highest dose activity change, negative = inhibition, most hits filed as inhibitors | 340,000 compounds, 3.4% hits | AID 651820; active = well fitted inhibition curve with a large enough effect; inconclusive = small, poorly fitted or top-dose-only effect, or another doubt; inactive = no such curve, though single readings can be large or run the other way
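Cells seeded at 1,000/well and cultured 4 h, then compounds added followed by HCVcc-Cre virus (~0.5 moi). After 44 h further culture, luciferase substrate was added, plates held 15 min at room temperature, and luminescence read for 15 sec.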
Vaccinia mCherry – inhibitors of vaccinia virus infection (mCherry reporter signal) | Vaccinia virus mCherry reporter infection, fluorescence | Potency, µM (doses to about 36.5 µM), for the others: top-dose activity change, negative = inhibition, usual class: inhibitors | 310,000 compounds, 0.63% hits; calls by dose curve; tested in A549 cells; note: nearly all actives have a fitted effect of over 35% in size
* hit, by the source's call; i = inactive; ? = inconclusive; . = not tested or not shown; ! = repeats disagree; [ ] = another dose, or the depositor's remark. Shown are actives, neighbours in structure and some others; about 5.3% of the full set was active somewhere. % is set by controls: 0 for no effect and ±100 for the full control effect; potency is the fitted concentration of half-maximal effect.

SMILES	FMDV inh	MARV entry inh	LASV entry inh	VACV Venus inh	HCV inh	Vaccinia mCherry
Cc1c(Cl)cccc1N1C(=O)[C@@H]2[C@H](ON(c3ccccc3)[C@H]2c2cccnc2)C1=O	.	1.6%	.	.	.	.
CCCc1nc2ccccc2c(=O)n1CCc1ccccc1	?	?	2.51µM*	-23.1%	?	-24.2%
Cc1cnc(CNc2nc(-c3ccc(N(C)C)cc3)nc3ccccc23)cn1	38.6%	.	.	?	.	11.2µM*
COc1ccc(Nc2cc(C(=O)NCCCN3CCOCC3)c3ccccc3n2)cc1OC	-0.4%	1.1%	?	.	-18.3%	.
CCC(=O)N(C)C[C@H]1Oc2cc(-c3ccccc3F)ccc2S(=O)(=O)N([C@H](C)CO)C[C@H]1C	69.4%	.	.	-11.9%	.	i
CCN(CC)CCOc1ccc2c(c1)C(=NO)c1cc(OCCN(CC)CC)ccc1-2	.	2.59µM*	10.3µM*	3.55µM*	10µM*	8.91µM*
CC(=O)c1c(C)[nH]c(C(=O)OCCOc2ccccc2)c1C	-81.2%	?	?	-4.8%	8.91µM*	-10.7%
CC(=O)c1ccc(NC(=O)CSc2nnc3ccc(-c4ccc(F)cc4)nn23)cc1	-0.5%	.	3.3%[46.1 µM]	-14.0%	.	-2.4%
COc1ccc(OC)c2c(/C=C/c3c(C)[nH]c4ccccc34)ccnc12	.	.	.	-21.5%	.	12.6µM*
Cc1ccc(-c2nc(NC(=O)c3nn(C)cc3[N+](=O)[O-])sc2C)cc1C	12.6µM*	?	3.98µM*	12.6µM*	?	10µM*
Clc1ccc(-c2nc(-c3ccncc3)no2)c(Cl)c1	35.1%	.	.	.	9.6%	.
Oc1ccc2ccccc2c1CNc1ccc(Br)cn1	50.2%	.	.	.	?	.
Cc1nc2cc(-c3ccccc3)sc2c(=O)n1N	7.08µM*	?	?	-5.3%	-14.1%	-15.7%
COc1cc(OC)cc(C(=O)O/N=C(\N)c2cccc(C)c2)c1	25.5%	.	.	.	11.2µM*	.
CN=c1scc(-c2ccc(F)cc2)n1/N=C/c1ccc(O)c(O)c1	1.26µM*	18.3µM*	?	-18.0%	2.24µM*	?
Cc1nc(C(=O)NNC(=O)c2ccc(Cl)cc2)c(C(F)(F)F)o1	-15.4%	-5.7%[46.1 µM]	-14.8%	-11.5%	-13.9%	-23.9%
Cc1ccc(NC(=O)c2ccc([N+](=O)[O-])o2)cc1C	18.5%	?	?	?	12.6µM*	?
COc1ccc(-c2cc3nc4n(c(=O)c3s2)CCC4)cc1	0.0%	1.64µM*	?	.	-7.2%	.
O=C(Nc1cc(SCCO)cc([N+](=O)[O-])c1)c1ccc(Br)o1	31.6µM*	?	?	-14.4%	?	?
COc1ccc(-c2noc(-c3cccc(OC)c3OC)n2)cc1	21.1%	?	?	-16.0%	.	-12.2%
COc1ccc(C(=O)O/N=C(\N)c2ccccc2)c(OC)c1	-36.3%	1.46µM*	?	-16.0%	?	2.1%
Cc1ccc(OCC(O)Cn2c(=N)n(Cc3ccccc3)c3ccccc32)cc1 (centres undefined)	0.0%	?	?	14.1µM*	?	11.2µM*
Cc1nc(N2CCN(S(=O)(=O)c3ccccc3C#N)CC2)c2c(-c3cccs3)csc2n1	?	.	.	.	10µM*	.
CC1CCN(c2nn3c(=O)c(C(=O)NC(C)C)cnc3s2)CC1	-17.3%	.	0.2%[46.1 µM]	0.5%	.	-3.3%
CCOC(=O)c1cnn(-c2ccc(Cl)cc2)c1C1CCN(C(=O)OC(C)(C)C)CC1	?	?	3.26µM*	-29.1%	12.6µM*	?
CCOc1ccc(S(=O)(=O)n2cc(-c3ccc(F)cc3)c(N)n2)cc1	-5.0%	3.4%	-21.8%	.	?	.
